Here are results for four molecules from PubChem BioAssay.

Experiment [1] is described as follows: E. coli DRC41 culture turbidity changes, primary screen, E. coli filamentation inducer project, strain DRC41, OD650, 48 h (AID 1152).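 Further: E. coli MC1000 strain DRC41 lacking acrAB efflux pump and sulA.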 Conditions: E. coli DRC41 (acrAB sulA), higher = more signal, called active from +8 up or from −8 down.
Experiment [2] is described as follows: small-molecule binders of probe aLefty1, primary screen, biochemical, small-molecule microarray, 635/667 nm fluorescence (AID 1153).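 Further: score merges spot fluorescence with signal-to-noise ratio from the scanned slide images.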 The note with it: higher = more signal.
Experiment [3] in a line: PSAC antagonists in infected red cells, primary screen, cell-based, P. falciparum Indochina, OD700, 1 h (AID 1154). Conditions: P. falciparum Indochina infected RBC osmotic lysis, higher = more signal, called active from +8 up or from −8 down.
A short description of experiment [4]: PSAC antagonists in infected red cells, primary screen, cell-based, P. falciparum Indochina, OD700, 2 h (AID 1155).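 Further: lysis reports solute entry through the parasite surface anion channel PSAC; channel blockers reduce lysis of infected cells.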 The note with it: P. falciparum Indochina infected erythrocytes, osmotic lysis OD700; higher = more signal, called active from +8 up or from −8 down.
Experiment [5] can be described thus: osmotic lysis modulators in infected erythrocytes, primary screen, PSAC antagonist project, cell-based, P. falciparum Indochina, OD700, 3 h (AID 1156). Conditions: higher = more signal, called active from +8 up or from −8 down.
The nature of experiment [6]: PSAC antagonists in infected red cells, primary screen, cell-based, P. falciparum Indochina, OD700, 18 h (AID 1157). Conditions: P. falciparum Indochina infected erythrocytes, osmotic lysis OD700, 18 h; higher = more signal, called active from +8 up or from −8 down.
Experiment [7] is described as follows: modulators of S6 phosphorylation in cells, primary screen, cell-based, A549, cytoblot, luminescence, serum-stimulated (AID 1158).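 Further: serum-stimulated A549 lung adenocarcinoma cells; signal is phosphorylated S6 detected by cytoblot immunostaining with HRP secondary.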 Conditions: A549 phospho-S6 cytoblot, 5 h, higher = more signal.
Experiment [8] addresses NADPH oxidase 2 (Homo sapiens) (UniProt P04839). Kind of experiment: NOX2-dependent H2O2 signal modulators, primary screen, NOX inhibitor project, cell-based, HEK293-NOX2, PMA-stimulated, Amplex Red fluorescence (AID 1159). Further: test concentration not given here. The note with it: 45 min, higher = more signal, called active from +8 up or from −8 down.
Experiment [9] concerns the target NADPH oxidase 4 (Homo sapiens) (UniProt Q9NPH5). The experiment in a line: NOX4-dependent H2O2 signal modulators, primary screen, NOX inhibitor project, cell-based, HEK293-NOX4, tetracycline-induced, Amplex Red fluorescence (AID 1160). Conditions: 45 min, higher = more signal, called active from +8 up or from −8 down.
The target in experiment [10] is NADPH oxidase 5 (Homo sapiens) (UniProt Q96PH1). The experiment in a line: NOX5-dependent H2O2 signal modulators, primary screen, NOX inhibitor project, cell-based, HEK293-NOX5, Amplex Red fluorescence (AID 1161). The note with it: HEK293-NOX5, ionomycin, 45 min, higher = more signal.
Chain of NADPH oxidase 5 (Homo sapiens) (Q96PH1 whole entry, looked up): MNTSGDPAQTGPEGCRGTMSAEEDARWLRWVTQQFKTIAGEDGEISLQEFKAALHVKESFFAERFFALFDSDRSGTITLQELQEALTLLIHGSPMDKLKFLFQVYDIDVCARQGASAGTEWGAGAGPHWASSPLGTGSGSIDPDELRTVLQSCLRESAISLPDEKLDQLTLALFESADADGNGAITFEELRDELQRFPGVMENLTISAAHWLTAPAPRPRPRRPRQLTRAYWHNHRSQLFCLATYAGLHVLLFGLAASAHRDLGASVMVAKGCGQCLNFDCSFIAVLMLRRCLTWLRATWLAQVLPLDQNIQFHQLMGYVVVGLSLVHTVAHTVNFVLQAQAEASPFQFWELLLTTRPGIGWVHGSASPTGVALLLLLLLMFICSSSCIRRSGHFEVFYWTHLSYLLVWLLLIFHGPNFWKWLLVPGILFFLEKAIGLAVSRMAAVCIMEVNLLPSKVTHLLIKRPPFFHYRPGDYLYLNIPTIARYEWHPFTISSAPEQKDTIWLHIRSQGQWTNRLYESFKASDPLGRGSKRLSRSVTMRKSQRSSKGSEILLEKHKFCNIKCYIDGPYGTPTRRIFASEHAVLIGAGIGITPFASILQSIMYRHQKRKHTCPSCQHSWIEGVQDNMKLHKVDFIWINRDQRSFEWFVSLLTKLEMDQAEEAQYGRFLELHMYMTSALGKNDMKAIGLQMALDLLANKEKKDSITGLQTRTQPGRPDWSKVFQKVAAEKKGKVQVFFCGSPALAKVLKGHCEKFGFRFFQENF
Experiment [11] can be described thus: A549 cell viability effects, profiling panel, calcein-AM fluorescence, 48 h, basal (AID 1162). Further: test concentration not given here. Conditions: higher = more signal.
Experiment [12] in a line: adipocyte viability effects, profiling panel, cell-based, 3T3-L1 adipocytes, calcein-AM fluorescence, 48 h, basal (AID 1163). Further: test concentration not given here. The note with it: 3T3-L1 adipocytes viability, higher = more signal.
The nature of experiment [13]: HepG2 cell viability effects, profiling panel, calcein-AM fluorescence, 48 h, basal (AID 1164). Further: test concentration not given here. The note with it: higher = more signal.
The nature of experiment [14]: MM1S cell viability effects, profiling panel, calcein-AM fluorescence, 48 h, basal (AID 1165).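 Further: viability of MM1S multiple myeloma cells under basal unstimulated conditions; test concentration not given here.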 Conditions: higher = more signal.
A short description of experiment [15]: basal RPMI8226 viability, no added stimulus, profiling panel, cell-based, calcein-AM fluorescence, 48 h, PK04 Diversity Set (AID 1166).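 Further: cells grown under basal conditions without added stimulus; test concentration not given here.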 Conditions: RPMI8226 myeloma viability, higher = more signal.
A short description of experiment [16]: basal HepG2 mitochondrial membrane potential changes, profiling panel, cell-based, JC-1 fluorescence, 24 h, 100 nL compound (AID 1167). Further: test concentration not given here. Conditions: higher = more signal.
Experiment [17] in a line: basal 3T3-L1 adipocyte mitochondrial potential changes, profiling panel, cell-based, JC-1 fluorescence, 3T3-L1 adipocytes, 24 h, 100 nL compound (AID 1168). Further: test concentration not given here. Conditions: JC-1 mitochondrial fluorescence, higher = more signal, called active from +8 up or from −8 down.
Experiment [18] in a line: basal RPMI8226 mitochondrial membrane potential changes, profiling panel, cell-based, JC-1 fluorescence, 24 h, 100 nL compound (AID 1169). Further: test concentration not given here. Conditions: RPMI8226 myeloma, JC-1 mitochondrial potential fluorescence, higher = more signal.
Experiment [19] in a line: basal MM1S mitochondrial membrane potential changes, profiling panel, cell-based, JC-1 fluorescence, 24 h, 100 nL compound (AID 1170). Further: test concentration not given here. Conditions: higher = more signal.
Experiment [20] in a line: A549 lung cancer cell viability effects, profiling panel, resazurin fluorescence, 24 h, PK04 Diversity Set (AID 1171). Further: test concentration not given here. The note with it: higher = more signal, called active from +8 up or from −8 down. A general note: The colour change of resazurin is a common sign of viable cells or microbes.

Calls of active or inactive are those of the source.

Chain of NADPH oxidase 2 (Homo sapiens) (P04839 whole entry, looked up): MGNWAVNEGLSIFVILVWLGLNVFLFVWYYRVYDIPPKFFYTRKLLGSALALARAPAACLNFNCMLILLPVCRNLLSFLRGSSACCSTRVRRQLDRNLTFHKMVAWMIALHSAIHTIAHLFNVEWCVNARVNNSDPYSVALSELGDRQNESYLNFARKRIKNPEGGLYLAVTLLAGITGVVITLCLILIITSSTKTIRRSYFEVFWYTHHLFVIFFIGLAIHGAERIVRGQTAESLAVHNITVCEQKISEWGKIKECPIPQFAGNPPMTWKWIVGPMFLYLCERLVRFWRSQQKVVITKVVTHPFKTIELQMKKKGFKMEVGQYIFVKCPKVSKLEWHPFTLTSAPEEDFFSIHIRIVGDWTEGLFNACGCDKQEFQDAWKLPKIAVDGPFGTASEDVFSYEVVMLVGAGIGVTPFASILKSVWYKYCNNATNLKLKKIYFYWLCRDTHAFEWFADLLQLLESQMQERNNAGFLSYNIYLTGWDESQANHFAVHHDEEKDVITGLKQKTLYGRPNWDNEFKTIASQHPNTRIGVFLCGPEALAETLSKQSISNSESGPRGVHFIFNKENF
Chain of NADPH oxidase 4 (Homo sapiens) (Q9NPH5 whole entry, looked up): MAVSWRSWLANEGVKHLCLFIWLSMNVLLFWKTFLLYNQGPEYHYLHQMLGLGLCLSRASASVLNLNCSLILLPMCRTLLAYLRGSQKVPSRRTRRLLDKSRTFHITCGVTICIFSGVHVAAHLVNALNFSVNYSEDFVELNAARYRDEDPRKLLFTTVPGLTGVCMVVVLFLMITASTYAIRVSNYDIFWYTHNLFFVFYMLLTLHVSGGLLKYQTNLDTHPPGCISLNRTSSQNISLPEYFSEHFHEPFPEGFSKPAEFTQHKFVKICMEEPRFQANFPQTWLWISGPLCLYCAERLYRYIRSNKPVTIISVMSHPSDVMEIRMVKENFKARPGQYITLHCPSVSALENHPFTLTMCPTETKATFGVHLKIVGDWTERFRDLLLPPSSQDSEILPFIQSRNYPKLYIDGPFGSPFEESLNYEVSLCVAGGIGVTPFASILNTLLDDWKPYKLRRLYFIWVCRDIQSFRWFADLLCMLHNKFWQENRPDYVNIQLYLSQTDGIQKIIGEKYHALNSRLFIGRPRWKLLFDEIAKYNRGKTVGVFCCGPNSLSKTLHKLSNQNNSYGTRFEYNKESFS

Regarding `C=CCNC(=O)[C@@H]1[C@H]2C(=O)O[C@H](c3ccccc3)[C@H](c3ccccc3)N2[C@H](c2ccccc2OCCO)[C@@]12C(=O)N(C(=O)OCCOC)c1ccc(C#CCNC(N)=O)cc12`, the z-score in [1] is -0.302 (inactive); in experiment [3] it was 3.09 (inactive); in experiment [4], 0.483 (inactive); in experiment [5], 1.3 (inactive); in experiment [6], 0.466 (inactive); in [7] it was 0.425. In addition, the z-score in experiment [8] is 1.77 (inactive); in experiment [9] it was 1.54 (inactive); in experiment [10] it was -0.131; in experiment [11], 0.843; in experiment [12] it was 0.595; in experiment [13] it was 0.886. For the same molecule, the z-score in [14] was 0.765; in experiment [15] it was 0.425; in [16] it was 0.766; in [17], 0.586 (inactive); in [18], 0.159; in [19], -0.341. In addition, the z-score in experiment [20] is -0.768 (inactive). The molecule further had a composite z-score in [2] of 0.395.

As for `COC(=O)C=C(CC(O)c1cccc(Cl)c1)OC` (stereo not given), the z-score was 0.502 (inactive) in [1]; 19.4 (active) in experiment [3]; 2.27 (inactive) in experiment [4]; -0.188 (inactive) in [5]; -0.936 (inactive) in experiment [6]; 0.794 in [7]. For the same molecule, the z-score in experiment [8] was 0.0865 (inactive); in experiment [9], -0.0239 (inactive); in [10] it was 0.219; in [11], 0.409; in [12], 0.0036; in [13], 1.01. In addition, the z-score in experiment [14] is 0.892; in experiment [15], -0.221; in experiment [16] it was 0.456; in experiment [17], 0.705 (inactive); in experiment [18] it was -0.738; in experiment [19], -1.36. For the same molecule, the z-score in [20] is -0.34 (inactive). Also, in experiment [2], the composite z-score worked out at 1.6.

With `CN(C)C(=O)[C@@]1(Cc2ccccc2CN=[N+]=[N-])N=C(c2ccc(OCCCO)cc2)O[C@H]1c1ccccc1`, the z-score in experiment [1] is 0.381 (inactive); in [3], 20.9 (active); in experiment [4] it was 5.46 (inactive); in [5] it was 1.59 (inactive); in experiment [6] it was 1.45 (inactive); in [7], -0.0813. Moreover, the z-score in experiment [8] is -2.45 (inactive); in experiment [9], -0.0483 (inactive); in experiment [10], 0.524; in experiment [11], -0.62; in experiment [12], -0.476; in [13], -1.18. The z-score was -3.03 in [14]; -3.94 in experiment [15]; -0.807 in [16]; -0.215 (inactive) in experiment [17]; -0.988 in experiment [18]; -2.52 in [19]. For the same molecule, in experiment [20], the z-score is -0.325 (inactive). Further, the composite z-score in experiment [2] amounted to 1.18.

For the molecule `[N-]=[N+]=Nc1ccccc1[C@H]1OC(c2ccc(OCCCO)cc2)=N[C@@]1(Cc1ccccc1)C(=O)O`, the z-score in experiment [1] is 0.409 (inactive); in experiment [3], 32 (active); in experiment [4], 27.2 (active); in experiment [5] it was 1.65 (inactive); in experiment [6], 7.43 (inactive); in experiment [7], -0.259. The z-score in [8] is -0.0311 (inactive); in experiment [9] it was 1.5 (inactive); in [10], 1.75; in experiment [11], 1.98; in experiment [12], 0.276; in experiment [13], 0.73. Besides, the z-score is -0.0876 in experiment [14]; -0.532 in experiment [15]; -0.107 in experiment [16]; 0.222 (inactive) in experiment [17]; -0.0546 in [18]; -1.2 in experiment [19]. In addition, the z-score in experiment [20] is -0.724 (inactive). Moreover, the composite z-score in experiment [2] was determined as 0.346.
